Measured values taken from PubChem BioAssay.
For some assays here: Results with a measured potency or affinity are listed apart. Active and inactive are the calls of the source.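 How the source made its calls, unless noted: active means earlier screen potentiator hit that boosts the TRPC4 ion channel at some dose, with a dose response; inactive means no potentiation, no dose response, or not a prior hit.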

Assays:
[1] = test system: TRPC4 beta (transient receptor potential cation channel C4), mouse; assay: TRPC4 cation channel opening, retest – cell-based, Fluo4 calcium, HEK293 TRPC4beta/mu-opioid, duplicates, 10 µM, confirmation (AID 2426;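 active means fluorescence ratio normalized to control raised more than 50% in primary screen plus both repeat runs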;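 on activation: percent rise of integrated ratio over buffer wells lacking compound which define 0%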); conditions: Fluo4 calcium fluorescence, at 10 µM; active compounds read high
[2] = test system: transient receptor potential cation channel C4 beta (TRPC4), mouse; assay: TRPC4 cation channel opening, second retest – cell-based, second round, Fluo4, HEK293 TRPC4beta/mu-opioid, 1 µM, confirmation (AID 2461;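 active means primary screen active and over 50% activation in each of two duplicate runs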;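 on activation: 0% = wells without test compound as baseline of integrated fluorescence ratio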); conditions: Fluo4 calcium fluorescence, at 1 µM; active compounds read high
[3] = test system: TRPC4 (transient receptor potential cation channel C4 beta), mouse; assay: potentiation of DAMGO EC20 TRPC4 response – cell-based, second round, Fluo-4, HEK293 TRPC4beta/mu-opioid, 1 µM, confirmation (AID 2554;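 active means primary screen hit whose fluorescence ratio, in both repeats, exceeds the weak agonist control mean by 3 SD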); conditions: DAMGO EC20, Fluo-4 calcium flux, at 1 µM; active compounds read high
[4] = test system: TRPC4 beta (transient receptor potential cation channel C4), mouse; assay: potentiation of DAMGO EC20 TRPC4 response – cell-based, Fluo-4, HEK293 TRPC4beta/mu-opioid, confirmation (AID 2555;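 active means primary screen hit whose calcium fluorescence ratio, in both repeats, exceeds the weak agonist control mean by 3 SD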); conditions: DAMGO EC20, Fluo-4 calcium flux, at 10 µM; active compounds read high
[5] = biological target: Short transient receptor potential channel 4 (Mus musculus) (UniProt Q9QUQ5); assay: blockers of DAMGO-evoked TRPC4 calcium flux – cell-based, Fluo4, HEK293 TRPC4beta/mu-opioid, confirmation (AID 2636;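 active means calcium signal cut by more than 3 SD below the full-agonist control yet still positive, in both repeats and the earlier primary screen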); conditions: at 10 µM; active compounds read high
Chain of Short transient receptor potential channel 4 (Mus musculus) (Q9QUQ5 whole entry, looked up): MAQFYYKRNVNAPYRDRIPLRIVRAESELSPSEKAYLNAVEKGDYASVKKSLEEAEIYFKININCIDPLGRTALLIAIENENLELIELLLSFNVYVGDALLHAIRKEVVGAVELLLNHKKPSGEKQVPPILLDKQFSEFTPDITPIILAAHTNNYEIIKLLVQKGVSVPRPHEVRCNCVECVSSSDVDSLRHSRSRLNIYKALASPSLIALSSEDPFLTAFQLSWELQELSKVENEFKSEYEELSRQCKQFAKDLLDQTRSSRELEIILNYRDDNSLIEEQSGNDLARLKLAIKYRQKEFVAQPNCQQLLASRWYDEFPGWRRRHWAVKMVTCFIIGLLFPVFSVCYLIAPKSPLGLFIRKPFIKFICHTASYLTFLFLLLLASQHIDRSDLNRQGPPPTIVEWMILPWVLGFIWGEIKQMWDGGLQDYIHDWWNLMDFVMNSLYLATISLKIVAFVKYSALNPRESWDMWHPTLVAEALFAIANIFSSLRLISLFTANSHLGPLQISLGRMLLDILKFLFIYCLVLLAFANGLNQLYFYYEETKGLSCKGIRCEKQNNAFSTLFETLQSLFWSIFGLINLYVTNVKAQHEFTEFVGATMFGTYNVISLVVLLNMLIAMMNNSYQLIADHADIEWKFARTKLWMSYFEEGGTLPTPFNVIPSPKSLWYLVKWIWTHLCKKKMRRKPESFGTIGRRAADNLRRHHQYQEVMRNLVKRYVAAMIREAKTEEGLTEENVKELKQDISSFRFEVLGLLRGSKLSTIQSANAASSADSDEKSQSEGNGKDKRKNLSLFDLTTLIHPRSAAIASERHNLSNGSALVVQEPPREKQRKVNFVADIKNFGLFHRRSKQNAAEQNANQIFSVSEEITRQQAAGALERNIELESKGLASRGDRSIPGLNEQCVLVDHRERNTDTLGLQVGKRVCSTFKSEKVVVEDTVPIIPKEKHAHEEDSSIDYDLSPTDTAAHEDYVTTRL

[6] = biological target: Short transient receptor potential channel 4 (Mus musculus) (UniProt Q9QUQ5); assay: blockers of DAMGO-evoked TRPC4 calcium flux – cell-based, second round, Fluo4, HEK293 TRPC4beta/mu-opioid, 1 µM, confirmation (AID 2637;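 active means calcium signal ratio cut to more than 3 SD under the fully stimulated control mean yet still positive, in both repeats and the primary screen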); conditions: at 1 µM; active compounds read high
[7] = biological target: Short transient receptor potential channel 4 (Mus musculus) (UniProt Q9QUQ5); assay: potentiation of DAMGO-evoked TRPC4 calcium signal – cell-based, HEK293 TRPC4/mu-opioid, Fluo-4 calcium, EC20 DAMGO, dose response (AID 434941);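 further: calcium entry triggered by an EC20 dose of DAMGO at the co-expressed mu-opioid receptor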
[8] = biological target: Short transient receptor potential channel 4 (Mus musculus) (UniProt Q9QUQ5); assay: block of DAMGO-driven TRPC4 calcium entry – cell-based, HEK293 TRPC4/mu-opioid, Fluo-4 calcium, dose response (AID 434942;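 active means primary screen inhibitor hit that blocks the TRPC4 channel at some tested dose, yielding a dose curve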)
[9] = biological target: Short transient receptor potential channel 6 (Mus musculus) (UniProt Q61143); assay: TRPC6 blockade by TRPC4 inhibitor hits – cell-based, HEK293, membrane potential dye, duplicate, selectivity assay for TRPC4 inhibitor project, confirmation (AID 434948;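 active means active in primary screen and both duplicates, each dropping signal beyond three positive-control SD with fluorescence still positive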); conditions: HEK293 TRPC6, membrane potential dye fluorescence, at 10 µM, stimulated with maximal-effect acetylcholine; active compounds read high
Chain of Short transient receptor potential channel 6 (Mus musculus) (Q61143 whole entry, looked up): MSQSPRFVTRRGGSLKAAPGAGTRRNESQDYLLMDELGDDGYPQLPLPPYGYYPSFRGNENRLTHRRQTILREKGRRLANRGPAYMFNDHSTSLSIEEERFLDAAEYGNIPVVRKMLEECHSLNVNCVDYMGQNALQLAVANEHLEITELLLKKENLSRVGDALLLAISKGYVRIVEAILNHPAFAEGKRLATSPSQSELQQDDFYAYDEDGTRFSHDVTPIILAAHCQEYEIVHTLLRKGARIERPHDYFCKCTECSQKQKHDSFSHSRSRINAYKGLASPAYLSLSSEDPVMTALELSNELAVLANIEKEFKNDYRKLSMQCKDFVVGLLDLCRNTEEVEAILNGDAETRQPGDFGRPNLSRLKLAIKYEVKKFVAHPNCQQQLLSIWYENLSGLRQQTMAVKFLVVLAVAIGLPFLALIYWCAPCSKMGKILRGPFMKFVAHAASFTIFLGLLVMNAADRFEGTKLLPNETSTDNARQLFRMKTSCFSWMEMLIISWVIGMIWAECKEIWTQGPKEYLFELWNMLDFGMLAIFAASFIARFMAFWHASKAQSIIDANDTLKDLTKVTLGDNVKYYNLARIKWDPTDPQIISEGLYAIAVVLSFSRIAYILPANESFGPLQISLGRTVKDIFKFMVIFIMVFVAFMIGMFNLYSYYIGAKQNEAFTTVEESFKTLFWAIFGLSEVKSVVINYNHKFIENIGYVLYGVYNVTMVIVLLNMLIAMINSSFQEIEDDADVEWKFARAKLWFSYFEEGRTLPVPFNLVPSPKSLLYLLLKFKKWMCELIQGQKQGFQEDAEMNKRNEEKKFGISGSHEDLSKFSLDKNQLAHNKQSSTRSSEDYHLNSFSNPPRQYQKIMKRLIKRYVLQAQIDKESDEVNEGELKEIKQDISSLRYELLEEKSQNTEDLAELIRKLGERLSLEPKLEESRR

[10] = biological target: Short transient receptor potential channel 6 (Mus musculus) (UniProt Q61143); assay: TRPC6 opening by TRPC4 activator hits – cell-based, HEK293, membrane potential dye, duplicate, selectivity assay for TRPC4 activator project, confirmation (AID 434950;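 active means membrane potential signal rise above negative control mean plus 3 SD in both duplicates, also active in the earlier TRPC4 screen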;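 on activation: 0% = buffer only wells and 100% = acetylcholine maximal-effect wells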); conditions: HEK293 TRPC6, membrane potential fluorescence, at 10 µM; activation: active compounds read high; outcome: activation
[11] = biological target: Short transient receptor potential channel 6 (Mus musculus) (UniProt Q61143); assay: positive modulators of mouse TRPC6 channel – HEK293 cells, membrane potential dye, duplicate, selectivity assay for TRPC4 potentiator project, confirmation (AID 434952;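 active means compound raising the membrane signal above positive-control mean plus 3 SD in both repeats, and a primary screen hit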); conditions: HEK293 TRPC6, membrane potential dye fluorescence, at 10 µM, maximal acetylcholine added after compound; active compounds read high
[12] = biological target: Short transient receptor potential channel 4 (Mus musculus) (UniProt Q9QUQ5); assay: calcium flux activators in TRPC4/5HT1a cells, counter-screen for TRPC4 activator project, cell-based, second counter screen, HEK293 TRPC4/5HT1a, Fluo-4 (AID 434977;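 active means calcium signal rise above buffer-control mean plus 5 SD in both duplicates, and also a hit in the primary screen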;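 on activation: plate controls were assay buffer for no effect and maximal serotonin response for full effect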); conditions: Fluo-4 calcium flux, at 10 µM; active compounds read high
[13] = serotonin-gated TRPC4 signal block – cell-based, second counter screen, HEK293 TRPC4/5HT1a, Fluo-4, counter-screen for TRPC4 inhibitor project, confirmation (AID 434978;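 active means primary screen active whose calcium signal fell more than 3 SD beyond the full-serotonin control mean in both duplicate plates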;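 further: serotonin given first at submaximal then at maximal dose after compound preincubation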); conditions: Fluo-4 calcium flux, at 10 µM, serotonin added to trigger calcium flux; active compounds read high
[14] = test system: TRPC4 (mouse), co-expressed with 5HT1a in HEK293; assay: enhancement of serotonin-evoked TRPC4 response – cell-based, second counter screen, HEK293 TRPC4/5HT1a, Fluo-4, counter-screen for TRPC4 potentiator project, confirmation (AID 434979;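 active means signal rise over 3 SD above mean of control wells given weak agonist, in both repeats and first screen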); conditions: Fluo-4 calcium flux, at 10 µM, serotonin added at its EC20 dose; active compounds read high
[15] = nonspecific calcium rise without TRPC4 – cell-based, HEK293 mu-opioid receptor line, counter-screen for TRPC4 activator project, confirmation (AID 449723;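 active means hit in primary screen, with calcium signal over 5 SD above buffer well mean in both duplicates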;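 further: counter screen cells carry the mu-opioid receptor alone and lack TRPC4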); conditions: HEK293 mu-opioid cells, Fluo-4 calcium fluorescence, at 10 µM; active compounds read high
[16] = nonspecific potentiation of DAMGO calcium response – cell-based, HEK293 mu-opioid receptor line, counter-screen for TRPC4 allosteric potentiator project, confirmation (AID 449724;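 active means calcium signal rise more than 3 SD above the low-dose agonist control mean, in both duplicate plates and the primary screen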;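 further: HEK293 cells carrying mu-opioid receptor only with no TRPC4 channel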); conditions: HEK293 mu-opioid receptor cells, Fluo-4 calcium flux, at 10 µM, compound added before EC20 DAMGO stimulus; active compounds read high

SMILES	activation [1]	outcome [2]	outcome [3]	outcome [4]	outcome [5]	outcome [6]	outcome [7]	outcome [8]	outcome [9]	outcome [10]	outcome [11]	outcome [12]	outcome [13]	outcome [14]	outcome [15]	outcome [16]	outcome [1]	activation [10]	activation [12]	activation [2]
Cc1cc(C)n(-c2nc(SCCN(C)C)c3c4c(sc3n2)CCCC4)n1	162% (active)	inactive	inactive	inactive	inactive	inactive	inactive	inactive	inactive	inactive	inactive	inactive	inactive	inactive	inactive	inactive				
Cc1ccc(Cl)cc1NC(=O)CNCC(c1ccccc1)N(C)C (stereo not drawn)		inactive	inactive	inactive	inactive	inactive	inactive	inactive	inactive		inactive	inactive	inactive	inactive	inactive	inactive	inactive	47.5% (active)		
CCn1cc(CN2CCC(n3nccc3NC(=O)CCOc3ccccc3)CC2)cn1	78% (active)	inactive	inactive	inactive	inactive	inactive	inactive	inactive	inactive	inactive	inactive	inactive	inactive	inactive	inactive	inactive				
CCOC(=O)c1oc2ccc(OC)cc2c1NC(=O)CN1CCN(C)CC1		inactive	inactive	inactive	inactive	inactive	inactive	inactive	inactive		inactive		inactive	inactive	inactive	inactive	inactive	32% (active)	12.8% (active)	
CCCN(CCC)CCCNC(=O)C1CCC(CNS(=O)(=O)c2cccc3nsnc23)CC1 (stereo not drawn)	83% (active)		inactive	inactive	inactive	inactive	inactive	inactive	inactive	inactive	inactive		inactive	inactive	inactive	inactive			29.2% (active)	52% (active)
CCOC(=O)C1(Cc2cccc(F)c2)CCN(Cc2cnc(C)s2)CC1		inactive	inactive	inactive	inactive	inactive	inactive	inactive	inactive		inactive	inactive	inactive	inactive	inactive	inactive	inactive	44% (active)		
COc1ccc(C(CNC(=O)c2cccc(S(=O)(=O)NCc3ccccc3)c2)N(C)C)cc1 (stereo not drawn)	129% (active)		inactive	inactive	inactive	inactive	inactive	inactive	inactive		inactive	inactive	inactive	inactive	inactive	inactive		38% (active)		61% (active)
Cc1sc2nc(CSc3ccccc3)nc(NCCN(C)C)c2c1C	173% (active)	inactive	inactive	inactive	inactive	inactive	inactive	inactive	inactive	inactive	inactive		inactive	inactive	inactive	inactive			15.2% (active)	
